Assay outcomes: PubChem BioAssay, several laboratories
GDH-TPI counter – GDH-TPI coupled enzyme inhibition counter-screen | inhibition, % at 4.8 µM | 360,000 compounds, 1.2% hits | GDH-TPI coupled enzyme counterscreen, NADH absorbance; in the data active means inhibition above about 30%;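 further: 0% = DMSO wells and 100% = wells lacking the enzyme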
RecA splice inh – Mtb RecA intein splicing inhibition. inhibition, % (test concentration not listed). P9WHJ3. cell-free RecA intein splicing, fluorescence. 290,000 compounds, 0.75% hits; in the data active means inhibition above about 30%;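 further: 0% = vehicle wells and 100% = reference inhibitor control wells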
Target sequence (P9WHJ3 whole entry, looked up, canonical isoform): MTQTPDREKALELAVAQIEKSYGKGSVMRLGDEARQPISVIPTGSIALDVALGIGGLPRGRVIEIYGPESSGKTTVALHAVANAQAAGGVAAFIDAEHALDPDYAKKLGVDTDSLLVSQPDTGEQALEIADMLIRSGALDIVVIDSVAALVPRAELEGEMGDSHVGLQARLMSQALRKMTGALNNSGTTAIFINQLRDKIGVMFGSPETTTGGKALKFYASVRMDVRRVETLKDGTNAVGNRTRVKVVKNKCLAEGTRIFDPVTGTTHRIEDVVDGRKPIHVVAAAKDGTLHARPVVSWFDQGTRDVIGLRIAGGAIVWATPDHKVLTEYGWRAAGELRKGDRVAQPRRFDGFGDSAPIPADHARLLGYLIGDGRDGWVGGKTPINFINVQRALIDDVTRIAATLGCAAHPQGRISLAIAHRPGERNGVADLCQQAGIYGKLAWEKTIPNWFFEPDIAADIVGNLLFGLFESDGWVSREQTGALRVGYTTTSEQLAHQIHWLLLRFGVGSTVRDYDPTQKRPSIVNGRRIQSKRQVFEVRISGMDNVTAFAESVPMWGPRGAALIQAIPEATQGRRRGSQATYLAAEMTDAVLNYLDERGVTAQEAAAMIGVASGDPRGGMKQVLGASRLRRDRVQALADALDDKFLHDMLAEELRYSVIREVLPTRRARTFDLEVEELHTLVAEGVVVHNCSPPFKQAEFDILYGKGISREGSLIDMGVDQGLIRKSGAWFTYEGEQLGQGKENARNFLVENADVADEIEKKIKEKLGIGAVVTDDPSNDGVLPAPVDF
UGM FP inh – Mtb UDP-galactopyranose mutase inhibition | P9WIQ1 | purified UGM, fluorescence polarization probe displacement | inhibition, % at 10 µM | 320,000 compounds, 0.06% hits; in the data active means inhibition above about 10%, passing the limit was not always enough
Rv3671c protease – inhibitors of M. tuberculosis serine protease Rv3671c; AID 2606; P9WHR9; inhibition, % at 5.96 µM; 320,000 compounds, 0.048% hits; in the data active means inhibition above about 38%;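 further: extracellular domain of Rv3671c used as enzyme; 0% = enzyme with DMSO and 100% = no enzyme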
Mtb FBA inh – inhibits M. tuberculosis FBA enzyme | P9WQA3 | purified M. tuberculosis FBA, fluorescence read-out | inhibition, % at 1 µM | 360,000 compounds, 2.3% hits | AID 588726; in the data active means inhibition above about 27%;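 further: 0% = vehicle and 100% = reference inhibitor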
Mtb betalactam – beta-lactam sensitization of Mtb H37Rv | AID 434955 | 330,000 compounds, 0.27% hits | M. tuberculosis H37Rv growth with meropenem, percent inhibition | inhibition, % at 25 µM;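 further: growth measured after seven days incubation then overnight dye step; 0% = bacteria only wells and 100% = bacteria with antibiotic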
GFP chromo cs – counter-screen GFP chromophore formation inhibition; cell-free GFP chromophore formation, fluorescence; AID 434968; 2,100 compounds, 83% hits; EC50, µM; shares compounds with RecA splice inh
The depositor's hits bear a star; ? = inconclusive; / = not tested or not shown. Most compounds without a hit are left out; they make up all but 4% or so of the library. Unless noted, how the calls were made is not given here.

SMILES	GDH-TPI counter	RecA splice inh	UGM FP inh	Rv3671c protease	Mtb FBA inh	Mtb betalactam	GFP chromo cs
COc1ccc(C2c3c(ncn(Cc4ccco4)c3=N)Oc3ccc4ccccc4c32)cc1 (stereo not drawn)	2.3	29.5	0.2	-128.4	-0.1	74.7	/
O=C(NCCN1CCCCCC1)C1CC(=O)N(CCc2ccccc2)C1 (stereo not drawn)	3.1	2.3	-1.3	-5.6	2.2	-6.9	/
Cc1ccc(NC(=O)C(CC(C)C)NC(N)=O)cc1 (stereo not drawn)	-0.6	32.8*	1.7	-3.2	-0.1	8.1	>38
Cc1onc(-c2c(Cl)cccc2Cl)c1C(=O)N1C(C)CCCC1C (stereo not drawn)	-0.3	81.1*	6.7	-10.1	1.7	8.2	>38
CCOc1cc(/C=C2\C(=O)N(CCC#N)N=C2C)ccc1OCC(N)=O	0.3	88.3*	-0.3	-152.5	-6.4	-1.2	9.29*
CCN(CC)c1ccc2cc(C#N)c(=O)oc2c1	-2.5	-33.6	2.0	-4.9	-5.1	2.7	/
CC(=O)Nc1ccc(NC(=O)c2nc(S(=O)(=O)Cc3ccccc3)ncc2Cl)cc1	9.6	39.9*	-0.8	-3.0	1.8	1.5	26.1*
O=C1c2ccccc2C(=O)N1Cc1cccnc1	-2.9	-9.0	0.9	4.8	-0.9	-11.2	/
COc1cccc(C(=O)NCC(=O)N/N=C(\C)Cc2ccccc2)c1	-2.5	-1.0	-1.6	-3.6	-3.2	1.9	/
OC(CNCCC1C=Nc2ccccc21)Cn1c2ccc(Cl)cc2c2cc(Cl)ccc21 (stereo not drawn)	3.7	47.7*	-1.1	12.3	-0.8	100.1	36.6*
N=C(N)SCc1cn(-c2ccccc2)nc1-c1ccc(Br)cc1	3.5	39.6*	/	/	-4.8	/	20.5*
O=[N+]([O-])c1ccc(Sc2nc3ccccc3o2)c([N+](=O)[O-])c1	15.2	65.9*	-1.2	15.2	-0.1	?	1.98*
O=C(NNc1cccc(Cl)n1)c1ccc(Cl)nc1	1.6	/	2.0	-6.4	-2.0	1.1	/
Cn1cccc1-c1nc2ccc(NC(=O)c3ccco3)cc2[nH]1	27.1	-5.3	-0.7	5.5	-0.4	-11.8	/
COC(=O)c1sc(-c2ccc(Cl)cc2)cc1NC(=O)/C=C/C(=O)O	20.7	70.4*	0.2	-0.6	-0.3	85.0	27.5*
CC(C)c1nc(N2CCN(C(=O)c3ccccc3)CC2)c(C#N)c2c1COC(C)(C)C2	-1.3	13.4	6.4	0.9	15.5	4.5	/
COc1ccc(S(=O)(=O)Nc2cccc(-c3ccc4nncn4n3)c2)cc1F	8.7	-1.6	2.1	-6.0	-0.8	4.2	/
O=C1C(=O)c2ccccc2C(O)=C1CCCCl	-11.5	59.9*	-1.6	-27.1	-2.9	97.1	12*
CCS(=O)(=O)c1ncc(Cl)c(C(=O)Nc2ccc(C)cc2)n1	17.4	64.5*	-0.5	-1.4	-0.4	99.6	22.7*
CCN(C(=O)c1cc2c(=O)n3cccc(C)c3nc2s1)C1CCCCC1	3.3	-4.9	1.4	-6.9	3.8	-5.5	/
O=C(Cc1ccccc1F)Nc1nc2ccccc2[nH]1	0.6	37.8*	2.6	-3.5	1.4	55.4	>38
Cc1ccc(S(=O)(=O)NCCOC(=O)Nc2sc(=S)n(C)c2C)cc1	16.3	-2.2	0.8	-1.2	3.2	4.0	/
C=CCc1cccc(C=Nc2c[nH]c(=O)[nH]c2=O)c1O	7.5	/	3.6	-10.9	1.2	-0.2	>38
COc1ccc(OC)c(NC(=O)Cc2ccc(NC3=NC4CS(=O)(=O)CC4S3)cc2)c1 (stereo not drawn)	-1.4	38.0*	-0.1	-0.4	-0.2	1.6	>38
COC(=O)C1OC2(OC1C(=O)OC)c1ccccc1-c1ccccc12 (stereo not drawn)	-0.8	-0.6	-0.6	0.8	0.4	52.1	/
SMILES	GDH-TPI counter	RecA splice inh	UGM FP inh	Rv3671c protease	Mtb FBA inh	Mtb betalactam	GFP chromo cs
Brc1ccc(CNc2ccc3ncccc3c2)cc1	-7.1	38.6*	1.4	/	10.8	85.8	>38
CCOC(=O)c1c(NC(=O)/C=C/C(=O)O)sc(C)c1-c1ccc(F)cc1	14.7	60.2*	0.3	-16.1	1.9	-3.0	33.6*
COc1ccc(-c2cn3c(n2)CCC3)cc1	-9.8	1.1	2.5	2.8	19.2	-4.4	/
Cc1ccc(/C(O)=C2\C(=O)C(=O)N(C)C2c2ccc(Br)cc2)cc1 (stereo not drawn)	-2.8	-4.0	-0.2	-1.1	0.9	-1.3	/
CC1(S(=O)(=O)O)CC(=O)c2ccccc2C1=O (stereo not drawn)	11.1	93.2*	-2.2	-7.3	-0.8	67.2	4.29*
CN(C)/C(=N\S(=O)(=O)c1ccccc1)c1ccc(F)cc1	-0.8	-3.1	0.6	-3.0	0.7	5.3	/
CS(=O)(=O)c1ncc(Cl)c(C(=O)Nc2ccc3ccccc3c2)n1	0.7	30.9*	/	/	-0.8	/	12.4*
CC(C)CC(=O)NC(=S)N1CCN(c2ccc([N+](=O)[O-])cc2Cl)CC1	20.2	/	-0.7	-10.1	-1.5	0.3	/
CC(C)c1cccc(-c2ccc3c(c2)S(=O)(=O)c2cccc(C(=O)NCc4ccccc4)c2C3=O)c1	5.8	/	1.1	-4.3	-2.3	5.2	/
CCC1CCCCN1CCCNC(=O)c1ccc2c(c1)NC(=O)CN2C (stereo not drawn)	7.6	-3.8	3.8	-2.6	6.0	-5.9	/
CCCc1[nH]nc2c1C(c1ccccc1OC)C(C#N)=C(N)O2 (stereo not drawn)	0.6	61.5*	-2.5	-4.5	-6.3	-5.7	20.3*
COCCn1c(C)cc(/C=N/NC(=O)c2cc3ccccc3cc2O)c1C	21.0	/	-2.1	4.9	-1.0	-0.9	/
O=c1[nH]c(Sc2ccc([N+](=O)[O-])cc2[N+](=O)[O-])nc2ccccc12	12.3	33.9*	0.8	-6.8	0.8	98.6	31.1*
Cc1ccc(N2C(=O)C(Cl)=C(N3CCOCC3)C2=O)c(C)c1	13.1	60.0*	-0.7	3.5	-6.6	8.4	10.7*
N#CC(C#N)C(c1ccsc1)c1c(-c2ccccc2)[nH][nH]c1=O (stereo not drawn)	11.4	85.8*	1.2	-7.8	0.6	-1.7	7.57*
CSc1nnc(NC(=O)c2nc(S(=O)(=O)Cc3ccccc3F)ncc2Cl)s1	7.0	76.1*	4.1	-9.6	-2.7	11.8	22.9*
CC(C)(C)c1[nH]nc2c1C(Cc1ccccc1)C(C#N)=C(N)O2 (stereo not drawn)	3.4	54.1*	2.8	2.5	0.6	-7.3	20.3*
CCC(C(=O)N1CCc2cc(OC)c(OC)cc2C1)c1ccccc1 (stereo not drawn)	8.6	5.8	0.2	1.3	2.1	4.5	/
